Source: PubChem BioAssay (Tox21)
Inconclusive results are not listed. Active and inactive are the calls of the source. Unless noted, calls come from the whole dose curve; as a rule, active = well fitted curve in the direction sought with a large enough effect in the repeat runs; inconclusive = weak or mixed curves; inactive = no such curve, though single readings can be large; an effect the other way counts as inactive or inconclusive.

Legend:
[1] = qHTS assay for small molecule agonists of the p53 signaling pathway (AID 651631; calls by dose curve; note: nearly all actives have a fitted effect of over 15% in size)
Outline: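 Beta-lactamase reporter activity under p53 response elements was quantified in HCT-116 cells by FRET fluorescence, following 16 h incubation with test compounds at 37 °C and 2 h substrate development at room temperature.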

[2] = qHTS assay for small molecules that induce genotoxicity in human embryonic kidney cells expressing luciferase-tagged ATAD5 (AID 651632); note: nearly all actives have a fitted effect of over 15% in size
Outline: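 Luminescence read-out: after 16 hr compound exposure at 37C, ATAD5-luciferase HEK293T cells received Amplite, 30 min RT, then CCD imaging. A rise in signal marks genotoxic stress.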

[3] = qHTS assay for small molecule agonists of the p53 signaling pathway - cell viability (AID 651633; calls by dose curve;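 note: p53RE-bla HCT reporter cells with a stable beta-lactamase p53 reporter; series mostly up to about 83 µM; nearly all actives have a fitted effect of over 30% in size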)
Outline: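 p53RE-bla cells were treated with compound for 16 hours at 37 C. Cytotoxicity was then measured as CellTiter-Glo luminescence after 30 min at room temperature.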

[4] = qHTS assay for small molecules that induce genotoxicity in human embryonic kidney cells expressing luciferase-tagged ATAD5 - cell viability (AID 651634; calls by dose curve; note: nearly all actives have a fitted effect of over 25% in size)
Outline: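 HEK293T ATAD5-luc cells, 2,000/well; compound 15.5 hr, 37C/5% CO2; CellTiter-Fluor 30 min, 37C; fluorescence read.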

[5] = qHTS assay for small molecule disruptors of the mitochondrial membrane potential - cell viability (AID 720634; calls by dose curve;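 note: human HepG2 liver cancer cells; series mostly up to about 83 µM; nearly all actives have a fitted effect of over 20% in size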)
Outline: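 Luminescence from CellTiter-Glo (ATP content) gave viability in HepG2 cells, read in the same wells as the MMP dye assay after 1 hr compound exposure at 37 C.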

[6] = qHTS assay to test for compound auto fluorescence at 590 nm (red) in HepG2 cells (AID 720674)
Outline: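 Seeding: 2,000 HepG2 cells/well, MEM/10% FBS, overnight 37 C. Dosing: compound vs DMSO. Incubation: 1 hr, 37 C, 5% CO2. Read: fluorescence 540 ex/590 em, Rose Bengal sodium as red reference.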

[7] = qHTS assay to test for compound auto fluorescence at 535 nm (green) in HepG2 cells (AID 720675)
[8] = qHTS assay to test for compound auto fluorescence at 460 nm (blue) in HEK293 cells (AID 720678)
Outline: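 Intrinsic compound fluorescence is recorded in live HEK293 cultures after overnight incubation at 37C, 5% CO2, using excitation 405 nm and emission 460 nm. Values are referenced to triamterene.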

[9] = qHTS assay to test for compound auto fluorescence at 590 nm (red) in HEK293 cells (AID 720679)
Outline: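 Red autofluorescence, HEK293 cells: 2,000 cells/well; attach 4-5 hr 37C; add 23 nL cpd or DMSO; incubate o/n 37C 5% CO2; read Ex540/Em590; Rose Bengal sodium reference.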

[10] = qHTS assay to test for compound auto fluorescence at 535 nm (green) in HEK293 cells (AID 720680)
[11] = qHTS assay to test for compound auto fluorescence at 460 nm (blue) in HEK293 cell free culture (AID 720681)
Outline: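 Compounds were added to cell-free DMEM with 10% FBS and fluorescence read directly. The blue channel used 405 nm excitation and 460 nm emission, with triamterene as the reference fluorophore.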

[12] = qHTS assay to test for compound auto fluorescence at 535 nm (green) in HEK293 cell free culture (AID 720682)
Outline: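 Each library compound, or DMSO control, is added by pintool to medium alone, comprising DMEM and 10% FBS. Emission at 535 nm following 485 nm excitation is quantified against fluorescein.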

[13] = qHTS assay to test for compound auto fluorescence at 590 nm (red) in HEK293 cell free culture (AID 720683)
Outline: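 Cell-free wells of DMEM with 10% FBS received compound, and intrinsic fluorescence was read at excitation/emission 540/590 nm. Values expressed as equivalence to Rose Bengal sodium.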

[14] = qHTS assay to test for compound auto fluorescence at 590 nm (red) in HepG2 cell free culture (AID 720684)
Outline: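 Auto fluorescence equivalency versus Rose Bengal sodium, red channel Ex/Em 540/590 nm; compounds in cell-free MEM/10% FBS; DMSO vehicle control.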

[15] = qHTS assay to test for compound auto fluorescence at 460 nm (blue) in HepG2 cell free culture (AID 720685)
Outline: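 Cell-free plates of MEM plus 10% FBS received 23 nL compound or DMSO vehicle; blue-channel (405/460 nm) intensity scored against triamterene as reference fluorophore.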

[16] = qHTS assay to test for compound auto fluorescence at 535 nm (green) in HepG2 cell free culture (AID 720686)
[17] = qHTS assay to test for compound auto fluorescence at 460 nm (blue) in HepG2 cells (AID 720687)
Outline: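 HepG2 cells in MEM with 10% FBS, attached overnight at 37 C, were exposed to compound or DMSO for 1 hr at 37 C, 5% CO2. Blue fluorescence was read at 405/460 nm, with triamterene as reference fluorophore.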

[18] = target: Glucocorticoid receptor (Homo sapiens) (UniProt P04150); assay: qHTS assay to identify small molecule agonists of the glucocorticoid receptor (GR) signaling pathway (AID 720691; active = well fitted activation curve with a large enough effect in the signal ratio in the repeat runs, not every such curve was filed as active; the % refers to the signal ratio)
Outline: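 HeLa GR-bla reporter line; cells pre-incubated 4 h, compound in DMSO 18 h at 37 C; LiveBLAzer B/G FRET substrate 2 h RT; fluorescence intensity read-out.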

[19] = qHTS assay for small molecule disruptors of the mitochondrial membrane potential (AID 720635)
Outline: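 HepG2 cells exposed to compound 1 hr at 37C, then Mito-MPS dye 30 min. Ratio read of aggregate (540/590 nm) versus monomer (490/535 nm) fluorescence.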

[20] = target: Glucocorticoid receptor (Homo sapiens) (UniProt P04150); assay: qHTS assay to identify small molecule antagonists of the glucocorticoid receptor (GR) signaling pathway (AID 720692; active = well fitted inhibition curve with a large enough effect in the signal ratio in the repeat runs, not every such curve was filed as active; the % refers to the signal ratio)
Outline: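 Read-out: beta-lactamase FRET substrate fluorescence, 2 h at room temperature, in HeLa cells stably carrying a GRE-driven bla reporter. Compounds were co-incubated with 5 nM dexamethasone agonist (final) for 18 h at 37 C.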
% is set by controls: 0 for no effect and ±100 for the full control effect.

Glucocorticoid receptor (Homo sapiens), sequence (P04150 whole entry, looked up): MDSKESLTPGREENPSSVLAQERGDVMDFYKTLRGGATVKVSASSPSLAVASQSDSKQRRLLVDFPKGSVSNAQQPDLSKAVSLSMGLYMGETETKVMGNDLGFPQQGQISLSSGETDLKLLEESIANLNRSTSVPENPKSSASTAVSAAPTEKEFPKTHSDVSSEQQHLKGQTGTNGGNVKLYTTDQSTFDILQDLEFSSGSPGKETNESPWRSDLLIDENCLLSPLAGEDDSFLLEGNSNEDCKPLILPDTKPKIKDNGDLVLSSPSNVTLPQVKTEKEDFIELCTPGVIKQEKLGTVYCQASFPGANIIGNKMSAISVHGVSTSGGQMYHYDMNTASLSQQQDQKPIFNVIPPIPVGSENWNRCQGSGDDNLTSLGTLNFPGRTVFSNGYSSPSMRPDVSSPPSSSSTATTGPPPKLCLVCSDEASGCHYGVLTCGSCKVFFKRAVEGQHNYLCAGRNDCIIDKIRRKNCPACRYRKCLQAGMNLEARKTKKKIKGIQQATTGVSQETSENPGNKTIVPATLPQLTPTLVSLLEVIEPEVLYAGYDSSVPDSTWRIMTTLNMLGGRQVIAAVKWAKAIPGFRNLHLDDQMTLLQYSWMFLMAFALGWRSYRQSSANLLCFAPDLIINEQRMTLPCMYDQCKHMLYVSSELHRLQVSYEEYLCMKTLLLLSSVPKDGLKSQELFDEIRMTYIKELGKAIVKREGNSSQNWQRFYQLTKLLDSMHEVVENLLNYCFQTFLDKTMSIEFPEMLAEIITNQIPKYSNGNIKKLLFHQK

OCC(CO)(CO)COCC(CO)(CO)CO
inactive: Potency [1] | Potency [2] | Potency [3] | Potency [4] | Potency [5] | outcome [6] | outcome [7] | Potency [8] | outcome [9] | outcome [10] | Potency [11] | outcome [12] | outcome [13] | outcome [14] | Potency [15] | outcome [16] | Potency [17]

N#CC1(O)CCCCC1
inactive: Potency [1] | Potency [2] | Potency [3] | Potency [4] | Potency [5] | outcome [6] | outcome [7] | Potency [8] | outcome [9] | outcome [10] | Potency [11] | outcome [12] | outcome [13] | outcome [14] | Potency [15] | outcome [16] | Potency [17] | Potency [18]

NS(=O)(=O)c1cc2c(cc1C(F)(F)F)NC(Cc1ccccc1)NS2(=O)=O (configuration not stated)
inactive: Potency [1] | Potency [2] | Potency [3] | Potency [4] | Potency [5] | fluorescence, relative to Rose Bengal [6] 0.0251% [at 18.6 µM] | fluorescence, % of fluorescein control [7] -0.0381% [at 18.6 µM] | fluorescence, % of triamterene [8] 0.0799% [at 18.6 µM] | fluorescence, % of fluorescent control [9] 0.307% [at 18.6 µM] | fluorescence, % of fluorescein [10] 0.103% [at 18.6 µM] | fluorescence, % of fluorescent control [11] 0.419% [at 18.6 µM] | activity change [12] 0.196% [at 18.6 µM] | fluorescence, % of fluorescent control [13] 0.0682% [at 18.6 µM] | fluorescence, % of Rose Bengal [14] -0.15% [at 18.6 µM] | fluorescence, % of fluorescent control [15] -0.0286% [at 18.6 µM] | fluorescence, % of fluorescein control [16] -0.0871% [at 18.6 µM] | fluorescence, % of fluorescent control [17] 0.0124% [at 18.6 µM]

CCCCC1CCCCC(=O)O1 (configuration not stated)
inactive: Potency [1] | Potency [2] | Potency [3] | Potency [4] | Potency [5] | Potency [19] | outcome [6] | outcome [7] | Potency [8] | outcome [9] | outcome [10] | Potency [11] | outcome [12] | outcome [13] | outcome [14] | Potency [15] | outcome [16] | Potency [17] | Potency [18] | Potency [20]

CCCCCCCCCCC1CO1 (configuration not stated)
inactive: Potency [1] | Potency [2] | Potency [3] | Potency [4] | Potency [5] | outcome [6] | outcome [7] | Potency [8] | outcome [9] | outcome [10] | Potency [11] | outcome [12] | outcome [13] | outcome [14] | Potency [15] | outcome [16] | Potency [17]

Oc1cc(O)c2c(c1)O[C@H](c1ccc(O)c(O)c1)[C@H](O)C2
inactive: Potency [1] | Potency [2] | Potency [3] | Potency [4] | Potency [5] | outcome [6] | outcome [7] | Potency [8] | outcome [9] | outcome [10] | Potency [11] | outcome [12] | outcome [13] | outcome [14] | Potency [15] | outcome [16] | Potency [17] | Potency [18] | Potency [20]

CCOC(=O)Nc1ccc2c(c1)N(C(=O)CCN1CCOCC1)c1ccccc1S2
inactive: Potency [1] | Potency [2] | Potency [3] | Potency [4] | Potency [5] | fluorescence, relative to Rose Bengal [6] 0.181% [at 18.6 µM] | fluorescence, % of fluorescein control [7] 0.0633% [at 18.6 µM] | fluorescence, % of triamterene [8] -0.0312% [at 18.6 µM] | fluorescence, % of fluorescent control [9] 0.108% [at 18.6 µM] | fluorescence, % of fluorescein [10] 0.023% [at 18.6 µM] | fluorescence, % of fluorescent control [11] 0.0825% [at 18.6 µM] | activity change [12] -0.0159% [at 18.6 µM] | fluorescence, % of fluorescent control [13] -0.268% [at 18.6 µM] | fluorescence, % of Rose Bengal [14] 0.0254% [at 18.6 µM] | fluorescence, % of fluorescent control [15] 0.0956% [at 18.6 µM] | fluorescence, % of fluorescein control [16] -0.013% [at 18.6 µM] | fluorescence, % of fluorescent control [17] -0.0127% [at 18.6 µM] | Potency [18] | Potency [20]

CC(=O)N[C@@H](CCC(N)=O)C(=O)O
inactive: Potency [1] | Potency [2] | Potency [3] | Potency [4] | Potency [5] | Potency [19] | outcome [6] | outcome [7] | Potency [8] | outcome [9] | outcome [10] | Potency [11] | outcome [12] | outcome [13] | outcome [14] | Potency [15] | outcome [16] | Potency [17] | Potency [18] | Potency [20]

CCCCc1ccc(N)cc1
inactive: Potency [1] | Potency [2] | Potency [3] | Potency [4] | Potency [5] | outcome [6] | outcome [7] | Potency [8] | outcome [9] | outcome [10] | Potency [11] | outcome [12] | outcome [13] | outcome [14] | Potency [15] | outcome [16] | Potency [17] | Potency [18] | Potency [20]

O=C(O)c1ccccc1S
inactive: Potency [1] | Potency [2] | Potency [3] | Potency [4] | Potency [5] | Potency [19] | outcome [6] | outcome [7] | Potency [8] | outcome [9] | outcome [10] | Potency [11] | outcome [12] | outcome [13] | outcome [14] | Potency [15] | outcome [16] | Potency [17] | Potency [18] | Potency [20]

CO[Si](OC)(OC)OC
inactive: Potency [1] | Potency [2] | Potency [3] | Potency [4] | Potency [5] | outcome [6] | outcome [7] | Potency [8] | outcome [9] | outcome [10] | Potency [11] | outcome [12] | outcome [13] | outcome [14] | Potency [15] | outcome [16] | Potency [17] | Potency [18] | Potency [20]

Nc1nc2c(ncn2CCC(CO)CO)c(=O)[nH]1
inactive: Potency [1] | Potency [2] | Potency [3] | Potency [4] | Potency [5] | Potency [19] | outcome [6] | outcome [7] | Potency [8] | outcome [9] | outcome [10] | Potency [11] | outcome [12] | outcome [13] | outcome [14] | Potency [15] | outcome [16] | Potency [17] | Potency [18] | Potency [20]

COC(C(=O)O)c1ccccc1 (configuration not stated)
inactive: Potency [1] | Potency [2] | Potency [3] | Potency [4] | Potency [5] | Potency [19] | outcome [6] | outcome [7] | Potency [8] | outcome [9] | outcome [10] | Potency [11] | outcome [12] | outcome [13] | outcome [14] | Potency [15] | outcome [16] | Potency [17] | Potency [18] | Potency [20]

CCCC(C)C(=O)O (configuration not stated)
inactive: Potency [1] | Potency [2] | Potency [3] | Potency [4] | Potency [5] | outcome [6] | outcome [7] | Potency [8] | outcome [9] | outcome [10] | Potency [11] | outcome [12] | outcome [13] | outcome [14] | Potency [15] | outcome [16] | Potency [17]
